SMN2 splice up = increases expression of the SMN2 splice variant. 2.8% of 210,000 active. HEK293 SMN2-luciferase splicing reporter, luminescence, 30-36 h. Potency, µM (highest dose often 46.1 µM), actives largely listed as activators; further: nearly all actives have a fitted effect of over 55% in size
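qHTS luciferase splicing reporter: luminescence rises when SMN2 exon 7 is included in transfected HEK293 cells. Compound exposure lasted 30-36 h at 37C, with 4.5 mM final sodium butyrate as control, followed by a ONE-Glo read.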
FLuc counter = counter-screen for miR-21 project: firefly luciferase inhibitors or activators; purified FLuc, Km substrates, luminescence inhibition; Potency, µM (doses to about 57.5 µM), hits mostly inhibitors; 6.9% of 360,000 active; further: nearly all actives have a fitted effect of over 55% in size
Target sequence (P08659 whole entry, looked up): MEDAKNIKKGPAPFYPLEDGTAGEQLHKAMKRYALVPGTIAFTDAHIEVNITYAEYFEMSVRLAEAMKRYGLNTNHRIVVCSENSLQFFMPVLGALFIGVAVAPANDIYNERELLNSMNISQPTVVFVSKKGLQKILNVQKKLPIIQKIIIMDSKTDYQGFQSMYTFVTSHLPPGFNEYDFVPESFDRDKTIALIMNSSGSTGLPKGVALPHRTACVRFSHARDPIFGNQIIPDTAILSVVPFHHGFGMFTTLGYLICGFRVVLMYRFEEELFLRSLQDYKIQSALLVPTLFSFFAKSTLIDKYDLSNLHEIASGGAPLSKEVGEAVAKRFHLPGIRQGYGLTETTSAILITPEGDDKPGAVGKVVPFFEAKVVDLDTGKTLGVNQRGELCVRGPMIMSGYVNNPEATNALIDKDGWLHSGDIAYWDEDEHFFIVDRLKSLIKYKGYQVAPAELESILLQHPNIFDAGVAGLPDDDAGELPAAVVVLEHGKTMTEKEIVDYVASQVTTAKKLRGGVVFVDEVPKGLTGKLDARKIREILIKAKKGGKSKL
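Purified P. pyralis luciferase (10nM final) with 10uM D-luciferin and 10uM ATP (Km levels) in 50mM Tris acetate pH 7.5, 10mM Mg acetate, 0.01% Tween-20, 0.05% BSA; qHTS 6-point titration, ~60 µM downward; luminescence read.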
ELG1 genotoxic = induces genotoxicity in HEK293T cells with luciferase-tagged ELG1; Potency, µM (highest dose often 46 µM), most hits filed as activators; HEK293T ELG1-luciferase reporter, luminescence, 16 h; 1.3% of 330,000 active; further: nearly all actives have a fitted effect of over 60% in size
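Cells (2,000/well) expressing the ELG1-luciferase fusion are dosed by pin tool and kept 16 hr at 37 °C, 5% CO2. Signal comes from ONE-Glo luciferase reagent after 30 min at room temperature.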
Rab9 promoter act = Rab9 promoter activation; 2.8% of 320,000 active; Huh7 Rab9 promoter-luciferase reporter, luminescence, 24 h; Potency, µM (doses to about 9.22 µM), most hits filed as activators; further: nearly all actives have a fitted effect of over 60% in size
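Promoter activation is measured as luciferase luminescence in Huh7 cells stably transfected with a Rab9 promoter–luciferase construct, following 24 h compound exposure at 37 °C and 10 min reagent incubation at ambient temperature.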
NPC1 promoter act = activators of NPC1 promoter; Potency, µM (series often up to 9.22 µM), hits mostly activators; Huh7 NPC1 promoter luciferase reporter, 24 h; 2.4% of 320,000 active; AID 485313; further: nearly all actives have a fitted effect of over 60% in size
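Huh7 cells stably carrying NPC1 promoter–luciferase, plated in Opti-MEM with 10% FBS for 2 h, were exposed to compound in DMSO for 24 h at 37 °C; luciferase reagent was added for 10 min and luminescence read.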
Numbers stand for hits. Compounds with a hit are over-represented: about 7.4% of the library has one in this group of screens. The call rests on the fitted dose curve; in most records, active means well fitted curve in the direction sought with a large enough effect; inconclusive means small, poorly fitted or top-dose-only effect, or another doubt; inactive means no such curve, though single readings can be large; an effect the other way counts as inactive or inconclusive.

What do the screens show for `Cc1cc(C(=O)Cn2nc(C(=O)O)c3ccccc3c2=O)c(C)n1-c1ccc(OC(F)F)cc1`?
SMN2 splice up: inactive; FLuc counter: inactive; ELG1 genotoxic: inactive; Rab9 promoter act: inactive; NPC1 promoter act: inactive

How did Cc1nn(-c2ccccc2)c(C)c1/C=N/n1c(-c2ccc(Cl)cc2)n[nH]c1=S do in these assays?
SMN2 splice up: inactive; FLuc counter: inactive; ELG1 genotoxic: inactive; Rab9 promoter act: inactive; NPC1 promoter act: inactive

What do the screens show for `COc1ccc(/C=N/OC(=O)Nc2ccccc2OC)cc1`?
SMN2 splice up: 16µM; FLuc counter: 8.5µM; ELG1 genotoxic: inconclusive; Rab9 promoter act: inconclusive; NPC1 promoter act: inactive

Results for COc1ccccc1OCC(=O)NNC(=O)c1ccc2c(=O)n3c(nc2c1)CCC3 ?
FLuc counter: inactive; ELG1 genotoxic: inactive; Rab9 promoter act: inactive; NPC1 promoter act: inactive

What do the screens show for `COc1cc2nc(Nc3ccc(C)c(C)c3)nc(N)c2cc1OC`?
SMN2 splice up: inactive; FLuc counter: inconclusive; ELG1 genotoxic: inactive; Rab9 promoter act: inactive; NPC1 promoter act: inactive

What do the screens show for `O=C(Nc1ccsc1C(=O)O)c1ccc(Cl)cc1`?
FLuc counter: 8.5µM; ELG1 genotoxic: 23µM; Rab9 promoter act: 4µM; NPC1 promoter act: 2.8µM

Results for CN1CCN(Cc2ccc(-c3ccc(Cl)cc3)o2)CC1 ?
SMN2 splice up: inconclusive; FLuc counter: inconclusive; ELG1 genotoxic: inconclusive; Rab9 promoter act: inactive; NPC1 promoter act: inactive

Results for Cc1nonc1C1CCCN1Cc1nc(-c2ccccc2Cl)oc1C (configuration not stated) ?
FLuc counter: inactive; ELG1 genotoxic: inactive; Rab9 promoter act: inactive; NPC1 promoter act: inactive

How did COc1ccc(/C=N/NC(=O)c2ccoc2C)cc1O do in these assays?
SMN2 splice up: inconclusive; FLuc counter: inconclusive; ELG1 genotoxic: inconclusive; Rab9 promoter act: inactive; NPC1 promoter act: inactive

How did COc1ccc(C(=O)Nc2cccc(NC(=O)c3ccc(OC)c(OC)c3)n2)cc1OC do in these assays?
FLuc counter: 8.49µM; ELG1 genotoxic: inactive; Rab9 promoter act: inactive; NPC1 promoter act: inactive

What do the screens show for `Cc1ccc(/C(O)=C2\C(=O)C(=O)N(C)C2c2cccc([N+](=O)[O-])c2)cc1` (configuration not stated)?
FLuc counter: inactive; ELG1 genotoxic: inactive; Rab9 promoter act: inactive; NPC1 promoter act: inactive

What do the screens show for `O=C1/C(=C\c2ccco2)CCC/C1=C\c1ccco1`?
SMN2 splice up: 18µM; FLuc counter: 4.8µM; ELG1 genotoxic: 15µM; Rab9 promoter act: 3.2µM; NPC1 promoter act: 4µM

What do the screens show for `Cc1ccc2nc(-c3c[nH]c4ccccc34)c(Nc3ccc(F)cc3)n2c1`?
SMN2 splice up: 14µM; FLuc counter: inactive

How did CC(=O)NC12CC3CC(C1)CC(C(=O)OCC(=O)c1ccc4c(c1)OCCO4)(C3)C2 do in these assays?
SMN2 splice up: inactive; FLuc counter: 0.24µM; ELG1 genotoxic: inconclusive; Rab9 promoter act: 0.1µM; NPC1 promoter act: 0.5µM

Results for Cc1cc(C)cc(NC(=O)c2ccc(S(=O)(=O)C(F)F)cc2)c1 ?
SMN2 splice up: inactive; FLuc counter: 13.5µM; ELG1 genotoxic: inactive; Rab9 promoter act: inactive; NPC1 promoter act: inactive

Results for CCOc1ccc(N2C(=O)CCC2=O)cc1 ?
SMN2 splice up: inactive; FLuc counter: inactive; ELG1 genotoxic: inactive; Rab9 promoter act: inactive; NPC1 promoter act: inactive

How did COc1ccccc1N1CCN(C(=O)/C=C/c2ccccc2)CC1 do in these assays?
SMN2 splice up: inactive; FLuc counter: inactive; ELG1 genotoxic: inactive; Rab9 promoter act: inactive; NPC1 promoter act: inactive

What do the screens show for `O=C(/C=C/c1ccc(Cl)cc1)NCc1ccco1`?
SMN2 splice up: inactive; FLuc counter: 13µM; ELG1 genotoxic: inactive; Rab9 promoter act: inactive; NPC1 promoter act: inactive

How did COc1ccc(CNC(=O)c2c(Nc3ccccc3C)sc(C(=O)c3ccccc3)c2N)cc1 do in these assays?
FLuc counter: inactive

Results for CCOC(=O)N1CCN(C(=O)c2cn(C)c3ccc(S(=O)(=O)N4CCOCC4)cc3c2=O)CC1 ?
FLuc counter: inactive; ELG1 genotoxic: inactive; Rab9 promoter act: inactive; NPC1 promoter act: inactive

Results for CCN(CC)c1nc(C)nc2c1cnn2CCc1ccccc1 ?
SMN2 splice up: 22µM; FLuc counter: 19µM; ELG1 genotoxic: 12µM; Rab9 promoter act: inconclusive; NPC1 promoter act: inconclusive

Results for CN1CCN(C(=S)c2ccc(-c3cccc(Cl)c3Cl)o2)CC1 ?
FLuc counter: 4.8µM; ELG1 genotoxic: inconclusive; Rab9 promoter act: inconclusive; NPC1 promoter act: inconclusive

How did Clc1cccc(CSc2ncn(-c3ccccc3)n2)c1 do in these assays?
SMN2 splice up: inconclusive; FLuc counter: 19µM; ELG1 genotoxic: inconclusive; Rab9 promoter act: inactive; NPC1 promoter act: inactive

What do the screens show for `Cc1ccc(OCC(=O)Nc2cccc(-c3nc4ccccc4s3)c2)cc1`?
FLuc counter: 9.53µM

Results for O=C(COc1ccccc1)N1CCCCCCC1 ?
FLuc counter: inactive; ELG1 genotoxic: inactive; Rab9 promoter act: inactive; NPC1 promoter act: inactive

What do the screens show for `C(/CCc1ccccc1)=N\Nc1nc2ccccc2[nH]1`?
SMN2 splice up: inactive; FLuc counter: 2.13µM; ELG1 genotoxic: inconclusive; Rab9 promoter act: inactive; NPC1 promoter act: inactive

Results for Cc1nc(-c2ccccc2Cl)sc1C(=O)/C=C/N(C)C ?
SMN2 splice up: inconclusive; FLuc counter: 17µM; ELG1 genotoxic: inconclusive; Rab9 promoter act: 1.8µM; NPC1 promoter act: 3.2µM

Results for O=C(Nc1nccs1)c1ccc(CSc2ccccc2)o1 ?
FLuc counter: 5.4µM; ELG1 genotoxic: inactive; Rab9 promoter act: 2µM; NPC1 promoter act: 3.2µM

How did CC(C)c1nnc(NC(=O)c2cc3ccccc3o2)s1 do in these assays?
FLuc counter: 6.7µM; ELG1 genotoxic: inconclusive; Rab9 promoter act: 2µM; NPC1 promoter act: inconclusive

How did CCCCc1nn2c(=O)cc(COC(=O)c3cccc(NC(=O)c4cccs4)c3)nc2s1 do in these assays?
FLuc counter: inactive

Results for COc1ccccc1Cc1nc2ccccc2nc1SCC(=O)NCc1ccc(C)cc1 ?
FLuc counter: inactive

Results for O=c1[nH]c(N/N=C/c2ccccc2)nc2ccccc12 ?
SMN2 splice up: 14.1µM; FLuc counter: 6.01µM; ELG1 genotoxic: 2.31µM; Rab9 promoter act: 2.24µM; NPC1 promoter act: 3.16µM

Results for NS(=O)(=O)c1ccc(NCC2COc3ccccc3O2)c([N+](=O)[O-])c1 (configuration not stated) ?
SMN2 splice up: inactive; FLuc counter: inactive; ELG1 genotoxic: inactive; Rab9 promoter act: inactive; NPC1 promoter act: inactive

What do the screens show for `CC(C)c1ccc(/C=N\NC(=O)c2ccc(Cn3cccn3)o2)cc1`?
SMN2 splice up: inactive; FLuc counter: 1.3µM; ELG1 genotoxic: inactive; Rab9 promoter act: inactive; NPC1 promoter act: inconclusive

What do the screens show for `CC(=O)Nc1ccc(NC(=O)c2cc(-c3ccccc3)nc3ccccc23)cc1`?
FLuc counter: inconclusive; ELG1 genotoxic: inactive; Rab9 promoter act: inactive; NPC1 promoter act: inactive

How did COc1ccc(C(=O)Nc2ccc(N3CCN(C)CC3)cc2)cc1 do in these assays?
FLuc counter: 19µM; ELG1 genotoxic: inconclusive; Rab9 promoter act: inconclusive; NPC1 promoter act: inconclusive

How did COc1cccc2sc(Nc3nnc(-c4ccc(F)cc4)o3)nc12 do in these assays?
SMN2 splice up: inactive; FLuc counter: 24µM; ELG1 genotoxic: inconclusive; Rab9 promoter act: inactive; NPC1 promoter act: inactive

Compound activity (PubChem)
